# Reference: ChEMBL document CHEMBL1961873, “Compounds: GSK PKIS; Assays: Nanosyn kinase panel” (2012)
# Tests used:
# [1] = target: T1, Serine/threonine-protein kinase D2 (Homo sapiens) (UniProt Q9BZL6); conditions: at 1 µM;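 also: mean value of PRKD2 inhibition, from the GSK PKIS screening panel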
# T1 sequence (whole entry): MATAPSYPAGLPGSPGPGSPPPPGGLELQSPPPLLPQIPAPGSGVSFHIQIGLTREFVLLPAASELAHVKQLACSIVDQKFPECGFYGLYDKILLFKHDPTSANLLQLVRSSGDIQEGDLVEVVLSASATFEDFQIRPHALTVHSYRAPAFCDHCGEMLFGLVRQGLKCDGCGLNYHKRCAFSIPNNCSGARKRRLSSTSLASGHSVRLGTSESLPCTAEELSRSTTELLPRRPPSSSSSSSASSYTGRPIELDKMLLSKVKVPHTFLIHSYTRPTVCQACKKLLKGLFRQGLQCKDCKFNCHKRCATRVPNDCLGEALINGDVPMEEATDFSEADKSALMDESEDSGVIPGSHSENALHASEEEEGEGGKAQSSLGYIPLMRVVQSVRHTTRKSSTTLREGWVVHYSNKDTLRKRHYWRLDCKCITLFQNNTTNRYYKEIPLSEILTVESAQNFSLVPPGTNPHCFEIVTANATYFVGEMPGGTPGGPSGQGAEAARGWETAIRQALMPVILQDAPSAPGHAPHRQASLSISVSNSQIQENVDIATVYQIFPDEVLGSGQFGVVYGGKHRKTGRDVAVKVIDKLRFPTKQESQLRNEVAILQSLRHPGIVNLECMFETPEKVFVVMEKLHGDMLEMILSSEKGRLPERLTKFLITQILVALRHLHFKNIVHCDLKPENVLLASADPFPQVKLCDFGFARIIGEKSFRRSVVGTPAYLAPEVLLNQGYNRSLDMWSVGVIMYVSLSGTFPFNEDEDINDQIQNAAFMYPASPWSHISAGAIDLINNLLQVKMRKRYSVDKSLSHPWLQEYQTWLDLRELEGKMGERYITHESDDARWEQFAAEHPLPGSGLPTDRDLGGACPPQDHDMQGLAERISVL
# [2] = target: T2, Serine/threonine-protein kinase D3 (Homo sapiens) (UniProt O94806); conditions: at 0.1 µM
# T2 sequence (whole entry): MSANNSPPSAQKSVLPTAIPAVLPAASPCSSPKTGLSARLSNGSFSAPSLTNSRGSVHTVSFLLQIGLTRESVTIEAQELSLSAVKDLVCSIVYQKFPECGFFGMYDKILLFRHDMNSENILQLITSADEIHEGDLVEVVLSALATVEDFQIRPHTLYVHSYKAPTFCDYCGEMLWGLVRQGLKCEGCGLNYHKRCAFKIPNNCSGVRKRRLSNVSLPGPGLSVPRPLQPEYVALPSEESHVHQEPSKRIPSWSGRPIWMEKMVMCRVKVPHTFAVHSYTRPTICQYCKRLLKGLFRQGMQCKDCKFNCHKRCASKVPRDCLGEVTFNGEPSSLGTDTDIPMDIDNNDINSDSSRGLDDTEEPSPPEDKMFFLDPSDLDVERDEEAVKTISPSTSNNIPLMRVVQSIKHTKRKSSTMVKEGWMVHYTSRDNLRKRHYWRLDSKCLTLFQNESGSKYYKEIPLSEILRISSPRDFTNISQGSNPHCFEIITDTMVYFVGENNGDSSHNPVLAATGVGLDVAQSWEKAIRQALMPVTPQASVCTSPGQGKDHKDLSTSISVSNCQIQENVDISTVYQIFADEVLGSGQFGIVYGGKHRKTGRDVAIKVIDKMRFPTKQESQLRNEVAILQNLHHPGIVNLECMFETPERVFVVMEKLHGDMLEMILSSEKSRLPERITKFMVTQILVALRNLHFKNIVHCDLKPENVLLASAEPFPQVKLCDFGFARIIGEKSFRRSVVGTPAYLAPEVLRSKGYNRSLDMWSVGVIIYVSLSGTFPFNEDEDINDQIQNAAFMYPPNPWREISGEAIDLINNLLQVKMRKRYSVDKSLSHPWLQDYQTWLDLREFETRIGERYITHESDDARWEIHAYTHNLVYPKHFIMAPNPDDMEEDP
# [3] = target: T2, Serine/threonine-protein kinase D3 (Homo sapiens); conditions: at 1 µM
# [4] = target: T3, cGMP-dependent protein kinase 1 (Homo sapiens) (UniProt Q13976); conditions: at 0.1 µM
# T3 sequence (whole entry): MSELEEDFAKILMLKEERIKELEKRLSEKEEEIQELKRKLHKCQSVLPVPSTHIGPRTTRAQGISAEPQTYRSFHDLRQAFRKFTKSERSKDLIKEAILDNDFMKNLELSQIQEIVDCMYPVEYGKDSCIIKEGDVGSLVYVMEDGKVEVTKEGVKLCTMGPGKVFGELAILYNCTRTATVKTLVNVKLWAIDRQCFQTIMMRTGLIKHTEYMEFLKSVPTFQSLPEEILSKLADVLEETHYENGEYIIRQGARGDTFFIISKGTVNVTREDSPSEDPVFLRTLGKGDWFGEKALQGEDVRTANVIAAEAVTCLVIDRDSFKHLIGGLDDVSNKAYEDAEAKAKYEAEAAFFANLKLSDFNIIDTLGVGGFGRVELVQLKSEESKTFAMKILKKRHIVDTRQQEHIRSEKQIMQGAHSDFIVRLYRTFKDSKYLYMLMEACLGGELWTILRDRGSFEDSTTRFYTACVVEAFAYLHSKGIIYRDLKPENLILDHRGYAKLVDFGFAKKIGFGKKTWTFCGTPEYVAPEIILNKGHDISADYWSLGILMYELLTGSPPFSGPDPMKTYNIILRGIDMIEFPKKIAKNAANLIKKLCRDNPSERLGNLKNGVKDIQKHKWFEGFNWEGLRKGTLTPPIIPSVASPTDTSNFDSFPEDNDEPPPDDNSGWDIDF
# [5] = target: T3, cGMP-dependent protein kinase 1 (Homo sapiens); conditions: at 1 µM
# [6] = target: T4, cGMP-dependent protein kinase 2 (Homo sapiens) (UniProt Q13237); conditions: at 0.1 µM
# T4 sequence (whole entry): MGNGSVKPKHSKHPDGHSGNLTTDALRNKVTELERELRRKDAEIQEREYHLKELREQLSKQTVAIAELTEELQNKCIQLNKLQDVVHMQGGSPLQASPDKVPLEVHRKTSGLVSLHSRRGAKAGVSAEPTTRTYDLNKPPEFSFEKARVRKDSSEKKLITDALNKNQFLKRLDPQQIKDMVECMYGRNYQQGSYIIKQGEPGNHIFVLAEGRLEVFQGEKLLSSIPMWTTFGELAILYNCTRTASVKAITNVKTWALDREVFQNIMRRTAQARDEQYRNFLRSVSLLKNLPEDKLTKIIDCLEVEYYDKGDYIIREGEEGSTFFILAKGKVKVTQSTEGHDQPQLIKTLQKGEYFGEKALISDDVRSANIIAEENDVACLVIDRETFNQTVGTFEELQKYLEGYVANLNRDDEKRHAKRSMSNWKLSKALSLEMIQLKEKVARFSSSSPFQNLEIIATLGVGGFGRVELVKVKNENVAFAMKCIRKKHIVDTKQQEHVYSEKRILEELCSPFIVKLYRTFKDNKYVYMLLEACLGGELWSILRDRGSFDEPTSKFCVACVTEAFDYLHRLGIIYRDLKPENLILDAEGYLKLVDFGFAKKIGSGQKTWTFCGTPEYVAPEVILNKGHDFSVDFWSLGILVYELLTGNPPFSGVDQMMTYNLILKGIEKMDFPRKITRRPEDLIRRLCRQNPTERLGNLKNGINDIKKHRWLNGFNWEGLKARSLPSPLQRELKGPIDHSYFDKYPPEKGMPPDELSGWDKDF
# [7] = target: T4, cGMP-dependent protein kinase 2 (Homo sapiens); conditions: at 1 µM
# [8] = target: T5, cAMP-dependent protein kinase catalytic subunit PRKX (Homo sapiens) (UniProt P51817); conditions: at 0.1 µM
# T5 sequence (whole entry): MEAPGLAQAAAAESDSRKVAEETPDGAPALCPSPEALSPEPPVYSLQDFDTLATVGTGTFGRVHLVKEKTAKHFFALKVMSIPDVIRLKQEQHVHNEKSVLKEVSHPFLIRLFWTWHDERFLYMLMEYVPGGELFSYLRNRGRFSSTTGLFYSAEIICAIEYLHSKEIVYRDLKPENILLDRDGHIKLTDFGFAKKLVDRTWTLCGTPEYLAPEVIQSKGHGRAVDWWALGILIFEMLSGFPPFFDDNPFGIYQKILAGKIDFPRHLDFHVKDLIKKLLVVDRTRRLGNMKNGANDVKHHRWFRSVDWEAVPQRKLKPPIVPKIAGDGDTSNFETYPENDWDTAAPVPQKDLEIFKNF
# [9] = target: T5, cAMP-dependent protein kinase catalytic subunit PRKX (Homo sapiens); conditions: at 1 µM
# [10] = target: Rho-associated protein kinase 1 (Homo sapiens) (UniProt Q13464); conditions: at 0.1 µM
# Chain of Rho-associated protein kinase 1 (Homo sapiens) (Q13464 2-1354 limits assumed): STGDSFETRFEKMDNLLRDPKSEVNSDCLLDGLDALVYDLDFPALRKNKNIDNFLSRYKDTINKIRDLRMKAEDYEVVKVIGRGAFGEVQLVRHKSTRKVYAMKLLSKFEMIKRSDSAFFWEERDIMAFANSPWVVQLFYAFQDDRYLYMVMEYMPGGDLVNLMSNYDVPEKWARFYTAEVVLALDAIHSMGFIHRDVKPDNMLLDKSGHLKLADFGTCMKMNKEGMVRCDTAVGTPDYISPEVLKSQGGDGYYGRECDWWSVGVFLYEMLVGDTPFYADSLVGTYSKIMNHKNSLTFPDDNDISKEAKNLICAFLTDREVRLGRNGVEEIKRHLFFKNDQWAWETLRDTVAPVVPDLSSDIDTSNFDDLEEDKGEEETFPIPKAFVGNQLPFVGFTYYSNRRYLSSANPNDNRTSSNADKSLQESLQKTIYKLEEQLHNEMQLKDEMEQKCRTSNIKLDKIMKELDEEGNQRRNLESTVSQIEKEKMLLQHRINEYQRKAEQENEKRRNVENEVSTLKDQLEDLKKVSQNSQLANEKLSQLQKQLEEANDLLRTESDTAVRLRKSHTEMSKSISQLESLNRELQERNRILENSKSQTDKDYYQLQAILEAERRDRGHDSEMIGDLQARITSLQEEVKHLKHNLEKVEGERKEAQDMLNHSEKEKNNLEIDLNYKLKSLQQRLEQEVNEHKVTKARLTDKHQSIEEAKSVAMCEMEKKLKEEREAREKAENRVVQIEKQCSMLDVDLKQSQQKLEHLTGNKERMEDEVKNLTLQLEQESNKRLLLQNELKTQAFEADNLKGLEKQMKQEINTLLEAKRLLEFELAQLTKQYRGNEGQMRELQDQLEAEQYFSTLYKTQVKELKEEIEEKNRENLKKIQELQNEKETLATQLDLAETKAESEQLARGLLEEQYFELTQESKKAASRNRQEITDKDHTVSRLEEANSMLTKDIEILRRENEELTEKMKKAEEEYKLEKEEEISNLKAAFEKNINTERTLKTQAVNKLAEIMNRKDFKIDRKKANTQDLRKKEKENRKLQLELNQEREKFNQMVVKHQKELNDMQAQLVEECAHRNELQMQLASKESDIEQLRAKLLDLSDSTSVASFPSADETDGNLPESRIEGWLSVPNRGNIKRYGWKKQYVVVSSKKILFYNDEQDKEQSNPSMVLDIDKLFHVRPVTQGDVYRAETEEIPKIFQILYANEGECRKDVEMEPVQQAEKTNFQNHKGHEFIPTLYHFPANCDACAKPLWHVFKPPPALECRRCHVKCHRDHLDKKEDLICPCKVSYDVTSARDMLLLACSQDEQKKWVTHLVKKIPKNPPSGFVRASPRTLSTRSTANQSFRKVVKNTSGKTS
# [11] = target: Rho-associated protein kinase 1 (Homo sapiens) (UniProt Q13464); conditions: at 1 µM
# [12] = target: Rho-associated protein kinase 2 (Homo sapiens) (UniProt O75116); conditions: at 0.1 µM
# Chain of Rho-associated protein kinase 2 (Homo sapiens) (O75116 whole entry, looked up): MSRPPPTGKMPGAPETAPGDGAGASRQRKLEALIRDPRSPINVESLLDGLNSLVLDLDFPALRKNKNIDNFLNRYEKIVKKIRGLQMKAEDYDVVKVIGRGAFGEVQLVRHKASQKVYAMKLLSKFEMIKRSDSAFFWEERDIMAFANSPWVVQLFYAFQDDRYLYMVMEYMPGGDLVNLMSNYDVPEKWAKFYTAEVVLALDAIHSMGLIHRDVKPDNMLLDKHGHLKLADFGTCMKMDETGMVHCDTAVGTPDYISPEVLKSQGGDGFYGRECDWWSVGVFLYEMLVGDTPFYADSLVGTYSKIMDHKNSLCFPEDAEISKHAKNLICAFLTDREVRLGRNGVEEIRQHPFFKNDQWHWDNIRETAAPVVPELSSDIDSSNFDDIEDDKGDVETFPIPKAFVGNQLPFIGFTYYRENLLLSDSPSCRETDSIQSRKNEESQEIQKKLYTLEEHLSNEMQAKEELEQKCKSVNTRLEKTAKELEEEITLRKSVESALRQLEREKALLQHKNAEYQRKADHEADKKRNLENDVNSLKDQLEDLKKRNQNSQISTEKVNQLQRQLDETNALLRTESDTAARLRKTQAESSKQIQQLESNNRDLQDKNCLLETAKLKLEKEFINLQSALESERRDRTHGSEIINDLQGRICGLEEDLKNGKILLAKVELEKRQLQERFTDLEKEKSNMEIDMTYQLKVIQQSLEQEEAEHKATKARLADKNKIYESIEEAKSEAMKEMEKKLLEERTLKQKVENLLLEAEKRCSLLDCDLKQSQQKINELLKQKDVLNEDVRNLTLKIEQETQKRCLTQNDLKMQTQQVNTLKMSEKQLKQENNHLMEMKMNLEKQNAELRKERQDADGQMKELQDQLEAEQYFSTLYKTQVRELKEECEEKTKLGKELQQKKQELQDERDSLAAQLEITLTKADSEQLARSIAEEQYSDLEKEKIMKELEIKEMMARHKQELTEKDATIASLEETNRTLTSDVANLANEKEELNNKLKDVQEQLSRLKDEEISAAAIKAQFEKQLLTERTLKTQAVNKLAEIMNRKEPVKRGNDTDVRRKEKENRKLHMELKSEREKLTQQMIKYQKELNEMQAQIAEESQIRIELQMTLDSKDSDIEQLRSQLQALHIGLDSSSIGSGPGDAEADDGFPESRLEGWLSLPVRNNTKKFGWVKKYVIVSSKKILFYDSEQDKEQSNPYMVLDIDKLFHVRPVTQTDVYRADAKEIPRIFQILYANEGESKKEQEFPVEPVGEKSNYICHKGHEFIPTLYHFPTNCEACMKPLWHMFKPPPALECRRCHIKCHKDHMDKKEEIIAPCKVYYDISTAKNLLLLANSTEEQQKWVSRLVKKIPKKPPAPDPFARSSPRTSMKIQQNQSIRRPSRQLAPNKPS
# [13] = target: Rho-associated protein kinase 2 (Homo sapiens) (UniProt O75116); conditions: at 1 µM
# [14] = target: Ribosomal protein S6 kinase alpha-1 (Homo sapiens) (UniProt Q15418); conditions: at 0.1 µM
# Chain of Ribosomal protein S6 kinase alpha-1 (Homo sapiens) (Q15418 whole entry): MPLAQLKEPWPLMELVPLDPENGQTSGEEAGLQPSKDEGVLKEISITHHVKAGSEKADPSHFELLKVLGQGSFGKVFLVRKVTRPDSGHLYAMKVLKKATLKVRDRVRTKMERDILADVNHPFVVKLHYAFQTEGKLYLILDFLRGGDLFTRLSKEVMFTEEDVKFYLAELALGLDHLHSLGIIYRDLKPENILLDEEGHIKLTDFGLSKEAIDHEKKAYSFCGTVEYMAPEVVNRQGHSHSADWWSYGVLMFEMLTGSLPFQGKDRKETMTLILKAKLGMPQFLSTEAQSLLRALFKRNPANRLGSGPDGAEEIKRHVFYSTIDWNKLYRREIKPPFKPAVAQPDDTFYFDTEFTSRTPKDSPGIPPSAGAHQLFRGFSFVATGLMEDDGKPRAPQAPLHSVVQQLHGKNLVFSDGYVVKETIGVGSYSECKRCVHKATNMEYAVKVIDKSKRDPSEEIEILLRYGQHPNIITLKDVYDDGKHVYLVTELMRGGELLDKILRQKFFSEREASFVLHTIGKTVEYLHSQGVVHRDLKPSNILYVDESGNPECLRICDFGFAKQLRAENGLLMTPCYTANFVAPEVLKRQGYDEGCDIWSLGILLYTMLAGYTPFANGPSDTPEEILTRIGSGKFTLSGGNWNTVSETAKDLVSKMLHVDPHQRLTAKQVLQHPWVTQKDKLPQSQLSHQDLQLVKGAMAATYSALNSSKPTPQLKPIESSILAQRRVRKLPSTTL
# [15] = target: Ribosomal protein S6 kinase alpha-1 (Homo sapiens) (UniProt Q15418); conditions: at 1 µM
# [16] = target: Ribosomal protein S6 kinase alpha-3 (Homo sapiens) (UniProt P51812); conditions: at 0.1 µM
# Chain of Ribosomal protein S6 kinase alpha-3 (Homo sapiens) (P51812 whole entry): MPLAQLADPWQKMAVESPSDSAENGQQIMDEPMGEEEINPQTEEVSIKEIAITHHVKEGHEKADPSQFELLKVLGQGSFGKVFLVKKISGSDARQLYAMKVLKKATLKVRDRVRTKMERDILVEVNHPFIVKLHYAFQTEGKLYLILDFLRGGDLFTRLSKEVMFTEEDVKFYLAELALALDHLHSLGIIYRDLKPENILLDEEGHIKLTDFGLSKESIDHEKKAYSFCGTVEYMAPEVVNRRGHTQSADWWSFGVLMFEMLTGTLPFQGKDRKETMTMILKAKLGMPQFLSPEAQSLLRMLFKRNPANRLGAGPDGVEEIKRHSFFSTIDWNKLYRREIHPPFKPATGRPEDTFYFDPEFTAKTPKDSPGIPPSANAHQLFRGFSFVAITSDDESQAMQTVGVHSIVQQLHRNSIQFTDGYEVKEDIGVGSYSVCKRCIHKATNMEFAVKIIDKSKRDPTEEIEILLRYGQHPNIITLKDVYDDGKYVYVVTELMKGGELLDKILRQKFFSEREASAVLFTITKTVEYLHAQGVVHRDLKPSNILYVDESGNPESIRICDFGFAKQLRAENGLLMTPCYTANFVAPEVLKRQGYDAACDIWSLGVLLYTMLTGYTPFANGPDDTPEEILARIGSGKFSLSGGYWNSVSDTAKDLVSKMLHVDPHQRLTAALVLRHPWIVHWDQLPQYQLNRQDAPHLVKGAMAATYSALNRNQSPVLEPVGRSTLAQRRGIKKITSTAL
# [17] = target: Ribosomal protein S6 kinase alpha-3 (Homo sapiens) (UniProt P51812); conditions: at 1 µM
# [18] = target: Ribosomal protein S6 kinase alpha-2 (Homo sapiens) (UniProt Q15349); conditions: at 0.1 µM
# Chain of Ribosomal protein S6 kinase alpha-2 (Homo sapiens) (Q15349 whole entry): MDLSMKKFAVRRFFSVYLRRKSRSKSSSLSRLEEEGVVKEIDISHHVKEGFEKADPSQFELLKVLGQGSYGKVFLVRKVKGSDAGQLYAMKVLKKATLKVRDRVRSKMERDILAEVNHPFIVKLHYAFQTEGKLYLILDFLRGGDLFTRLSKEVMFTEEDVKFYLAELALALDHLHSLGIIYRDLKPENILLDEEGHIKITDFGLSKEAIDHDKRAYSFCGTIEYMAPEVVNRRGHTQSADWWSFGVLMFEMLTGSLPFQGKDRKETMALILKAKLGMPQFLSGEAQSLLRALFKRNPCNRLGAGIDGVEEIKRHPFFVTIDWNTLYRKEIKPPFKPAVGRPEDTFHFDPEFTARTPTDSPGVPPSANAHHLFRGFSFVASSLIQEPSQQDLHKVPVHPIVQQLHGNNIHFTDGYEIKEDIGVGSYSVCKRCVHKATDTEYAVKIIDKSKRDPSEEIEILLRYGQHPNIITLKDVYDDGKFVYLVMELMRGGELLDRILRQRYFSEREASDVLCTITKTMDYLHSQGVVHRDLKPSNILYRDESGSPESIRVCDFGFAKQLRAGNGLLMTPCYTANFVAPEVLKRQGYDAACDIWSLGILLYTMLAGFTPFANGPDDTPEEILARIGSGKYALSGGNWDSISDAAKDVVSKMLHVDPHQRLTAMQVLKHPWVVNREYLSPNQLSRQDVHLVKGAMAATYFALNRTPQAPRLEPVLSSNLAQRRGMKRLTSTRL
# [19] = target: Ribosomal protein S6 kinase alpha-2 (Homo sapiens) (UniProt Q15349); conditions: at 1 µM
# [20] = target: Ribosomal protein S6 kinase alpha-6 (Homo sapiens) (UniProt Q9UK32); conditions: at 0.1 µM;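 also: reported value is the mean inhibition of RSK4, from the GSK PKIS kinase inhibitor screen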
Structure (SMILES),inhibition [1],inhibition [2],inhibition [3],inhibition [4],inhibition [5],inhibition [6],inhibition [7],inhibition [8],inhibition [9],inhibition [10],inhibition [11],inhibition [12],inhibition [13],inhibition [14],inhibition [15],inhibition [16],inhibition [17],inhibition [18],inhibition [19],inhibition [20]
CN(c1ccc(NC(=O)NCCN2CCOCC2)cc1)c1ccnc(Nc2ccc(CS(C)(=O)=O)cc2)n1,1.04%,1.13%,0.94%,2.25%,2.49%,0.06%,0.57%,2.36%,4.38%,1.51%,8.01%,4.87%,18.1%,1.1%,3.56%,2.14%,2.69%,1.38%,2.28%,1.79%
CS(=O)(=O)CCNCc1ccc(-c2ccc3ncnc(Nc4ccc(OCc5ccccc5)cc4)c3c2)o1,2.54%,3.53%,3.51%,2.37%,1.88%,2.69%,2.6%,1.54%,1.49%,1.22%,1.69%,2.02%,2.23%,2.15%,3.81%,2.27%,2.78%,3.11%,4.28%,2.96%
O=C1Nc2ccccc2/C1=C1\CCc2cc(O)ccc21,15.4%,6.3%,11.8%,3.61%,8.21%,4.25%,16.7%,2.86%,3.03%,1.2%,2.49%,2.95%,3.95%,5.76%,28.4%,4.82%,27%,9.8%,42.1%,7.24%
